Data from PubChem BioAssay (Tox21).
Values joined by “and” are separate entries in the source; they are usually repeats but may differ in a detail not shown here. Equal values may be shown once. A number with no mark means an inactive call. Inconclusive results are not listed. Where a call stands in place of a potency, no number is given. Active and inactive are the calls of the source. Unless noted, calls follow the shape of the dose curve; as a rule, active = well fitted curve in the direction sought with a large enough effect in the repeat runs; inconclusive = weak or mixed curves; inactive = no such curve, though single readings can be large; an effect the other way counts as inactive or inconclusive.

How the values were obtained:
[1] = qHTS assay to identify small molecule HDAC inhibitors (AID 1259364);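 also: wild-type HCT-116 cells with endogenous class I/II HDAC activity; top concentration of the series differs between compounds; nearly all actives have a fitted effect of over 45% in size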
How it was run: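 Screening used wild-type human colon HCT-116 cells incubated overnight, dosed with compounds for 2 hours, and assayed with a homogeneous luminogenic HDAC I/II reagent for 30 minutes at room temperature.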

[2] = qHTS assay to identify small molecule HDAC inhibitors - cell viability counter screen (AID 1259365); also: series mostly up to about 92 µM; nearly all actives have a fitted effect of over 50% in size
How it was run: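 HCT-116 wild-type, overnight attachment; 2hr drug exposure, 37C; CellTiter-Glo luminescent ATP readout after 30min RT.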

[3] = qHTS assay to identify small molecule agonists of the sonic hedgehog signaling (Shh) pathway - cell viability counter screen (AID 1259366); also: nearly all actives have a fitted effect of over 50% in size; also: potency is read from the fitted curve at half-maximal effect
How it was run: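 Compounds in DMSO were pin-transferred onto 3T3 Gli1-Luc cells that had settled 4hr; plates then stood 24hr at 37C and 5% CO2. One hour before the end, CellTiter-Fluor was added and fluorescence recorded.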

[4] = qHTS assay to identify small molecule antagonists of the sonic hedgehog signaling (Shh) pathway - cell viability counter screen (AID 1259367); also: nearly all actives have a fitted effect of over 55% in size; also: potency is read from the fitted curve at half-maximal effect
How it was run: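 Viability was read by CellTiter-Fluor fluorescence in the same wells, reagent added 23 hr into compound treatment and incubated 1 hr at 37C. The 3T3 Gli1-Luc reporter cells (2,000/well) received conditioned medium after compound and ran 24 hr.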

[5] = qHTS assay to identify small molecule agonists of the sonic hedgehog signaling (Shh) pathway (AID 1259368; calls by dose curve;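 also: NIH/3T3-derived 3T3Gli1-Luc cells carrying a stable Gli1-driven firefly luciferase reporter; series mostly up to about 92 µM; nearly all actives have a fitted effect of over 15% in size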)
How it was run: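 Hedgehog pathway agonism scored by increased firefly luciferase luminescence in 3T3Gli1-Luc cells treated 24 hr at 37 C; detection used a 30 min room-temperature reagent incubation.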

[6] = qHTS assay to identify small molecule antagonists of the sonic hedgehog signaling (Shh) pathway (AID 1259369; calls by dose curve; also: nearly all actives have a fitted effect of over 45% in size; also: potency is read from the fitted curve at half-maximal effect)
How it was run: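 NIH/3T3 stable Gli1-Luc clone, 2,000 cells/well, 4hr settle; cpd + conditioned medium 24hr; Luc reagent 30min RT; luminescence.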

[7] = molecular target: Estrogen receptor beta (Homo sapiens) (UniProt Q92731); test: qHTS assay to identify small molecule antagonists of the estrogen receptor beta (ER-beta) signaling pathway (AID 1259378; active = well fitted inhibition curve with a large enough effect in the signal ratio in the repeat runs, not every such curve was filed as active; the % refers to the signal ratio; also: potency is read from the fitted curve at half-maximal effect)
How it was run: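 Antagonist mode: compounds added to beta-lactamase reporter HEK293T ER-beta-UAS cells stimulated with E2 (1nM final), 16 hr at 37C. LiveBLAzer B/G FRET substrate, 2 hours room temperature, fluorescence read-out.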

[8] = qHTS assay to identify small molecule agonists of the androgen receptor (AR) signaling pathway in the presence of an antagonist - cell viability counter screen (AID 1259379); also: nearly all actives have a fitted effect of over 25% in size; also: potency is read from the fitted curve at half-maximal effect
How it was run: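 MDA-kb2 viability measured by CellTiter-Fluor fluorescence in the same wells as the luciferase signal; nilutamide 3.0uM final; 15-point compound titration; 16 hr at 37C.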

[9] = qHTS assay to identify small molecule antagonists of the estrogen receptor beta (ER-beta) signaling pathway - cell viability counter screen (AID 1259382); also: nearly all actives have a fitted effect of over 55% in size; also: potency is read from the fitted curve at half-maximal effect
How it was run: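 Readout: luminescence, CellTiter-Glo, same wells as bla assay. System: ER-beta-UAS-bla GripTite HEK293T, 2% charcoal-stripped FBS. Exposure: compounds plus 1nM 17-beta-estradiol, 16 hr, 37C.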

[10] = qHTS assay to identify small molecule agonists or antagonists of the thyroid stimulating hormone receptor (TSHR) signaling pathway - wild type cell line counter screen (AID 1259384; calls by dose curve)
How it was run: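 Counter screen in untransfected Hek293: compounds (15-point titration, triplicate) plus phosphodiesterase inhibitor Ro20-1724 added after 18 h plating; 30 min RT. Intracellular cAMP via competitive d2/cryptate immunoassay, 1 h incubation.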

[11] = molecular target: Thyrotropin receptor (Homo sapiens) (UniProt P16473); test: qHTS assay to identify small molecule antagonists of the thyroid stimulating hormone receptor (TSHR) signaling pathway (AID 1259385; calls by dose curve; also: nearly all actives have a fitted effect of over 20% in size)
How it was run: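 Antagonist mode: compound-treated TSHR-expressing HEK293 cells were stimulated with 1.5 ng/mL TSH (final) in presence of Ro20-1724 for 30 min at RT. HTRF cAMP detection after 1 h; each compound tested at 15 concentrations, triplicate.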

[12] = qHTS assay to identify small molecule agonists of the estrogen receptor alpha (ER-alpha) signaling pathway in the presence of an antagonist - cell viability counter screen (AID 1259386);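 also: cells exposed to compounds for 22 h at 37 °C before the viability read; nearly all actives have a fitted effect of over 30% in size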; also: potency is read from the fitted curve at half-maximal effect
How it was run: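 The test measures whether compounds kill ER-alpha reporter cells (VM7Luc4E2) under antagonist co-treatment (ICI-182,780, 10.0nM). Fluorescence from CellTiter-Fluor is read after a 22hr exposure.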

[13] = molecular target: Progesterone receptor (Homo sapiens) (UniProt P06401); test: qHTS assay to identify small molecule agonists of the progesterone receptor (PR) signaling pathway (AID 1346784; calls by dose curve; also: nearly all actives have a fitted effect of over 30% in size)
How it was run: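 Fluorescence from LiveBLAzer B/G FRET substrate cleavage (2 hr, RT) reported PR activation in PR-UAS-bla HEK 293T cells treated 16 hr at 37C/5% CO2 with compounds; medium contained 2% charcoal-stripped FBS.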

[14] = molecular target: Progesterone receptor (Homo sapiens) (UniProt P06401); test: qHTS assay to identify small molecule antagonists of the progesterone receptor (PR) signaling pathway (AID 1346795; active = well fitted inhibition curve with a large enough effect in the signal ratio in the repeat runs, not every such curve was filed as active; the % refers to the signal ratio; also: potency is read from the fitted curve at half-maximal effect)
How it was run: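 Fluorescence intensity measured 2 hr after adding beta-lactamase FRET substrate to PR-UAS-bla HEK293T cells that had been co-treated 16 hr with compound and 1 nM R5020 (final concentration) in 2% charcoal-stripped FBS.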

[15] = molecular target: Estrogen receptor beta (Homo sapiens) (UniProt Q92731); test: qHTS assay to identify small molecule agonists of the estrogen receptor beta (ER-beta) signaling pathway (AID 1259377; active = well fitted activation curve with a large enough effect in the signal ratio in the repeat runs, not every such curve was filed as active; the % refers to the signal ratio)
How it was run: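 qHTS in ER-beta-UAS-bla HEK293T cells: 6 hr settling, then 16 hr compound at 37C, then LiveBLAzer substrate 2 h at RT before fluorescence reading.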

[16] = qHTS assay to identify small molecule agonists of the estrogen receptor beta (ER-beta) signaling pathway - cell viability counter screen (AID 1259380); also: nearly all actives have a fitted effect of over 30% in size; also: potency is read from the fitted curve at half-maximal effect
How it was run: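 Measured: luminescence from CellTiter-Glo after 30 min at room temperature, added to wells already read for the LiveBLAzer FRET reporter (2 hr substrate); ER-beta-UAS-bla HEK293T cells had 16 hr compound treatment at 37C, 5% CO2.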

[17] = molecular target: Androgen receptor (Homo sapiens) (UniProt P10275); test: qHTS assay to identify small molecule agonists of the androgen receptor (AR) signaling pathway in the presence of an antagonist (AID 1259381; calls by dose curve; also: nearly all actives have a fitted effect of over 15% in size)
How it was run: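 Luminescent ONE-Glo read, 30min at room temperature, follows 16hr compound exposure (15 concentrations) of MDA-kb2 cells at 37C, 0% CO2, with nilutamide added at 3.0uM final.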

[18] = molecular target: Estrogen receptor (Homo sapiens) (UniProt P03372); test: qHTS assay to identify small molecule agonists of the estrogen receptor alpha (ER-alpha) signaling pathway in the presence of an antagonist (AID 1259383; calls by dose curve; also: top concentration of the series differs between compounds; nearly all actives have a fitted effect of over 15% in size)
How it was run: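 Quantitative HTS confirmation: compounds titrated at 15 concentrations onto estrogen-deprived VM7Luc4E2 cells carrying a four-ERE luciferase construct, with ICI-182,780 present at 10.0nM final. Signal is luminescence after 22hr exposure.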

[19] = qHTS assay to identify small molecule phospholipidosis (PLD) inducers (AID 1259344; active = well fitted curve in the direction sought with a large enough effect; an effect the other way counts as inactive or inconclusive)
How it was run: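 Phospholipid accumulation was scored by imaging: fixed, Hoechst-counterstained HepG2 cells stained with LipidTOX Red after 24 h compound exposure at 37 C. Read-outs were pit count and pit intensity per well or per cell, with amiodarone and DMSO controls.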

Estrogen receptor (Homo sapiens), sequence (P03372 whole entry, looked up): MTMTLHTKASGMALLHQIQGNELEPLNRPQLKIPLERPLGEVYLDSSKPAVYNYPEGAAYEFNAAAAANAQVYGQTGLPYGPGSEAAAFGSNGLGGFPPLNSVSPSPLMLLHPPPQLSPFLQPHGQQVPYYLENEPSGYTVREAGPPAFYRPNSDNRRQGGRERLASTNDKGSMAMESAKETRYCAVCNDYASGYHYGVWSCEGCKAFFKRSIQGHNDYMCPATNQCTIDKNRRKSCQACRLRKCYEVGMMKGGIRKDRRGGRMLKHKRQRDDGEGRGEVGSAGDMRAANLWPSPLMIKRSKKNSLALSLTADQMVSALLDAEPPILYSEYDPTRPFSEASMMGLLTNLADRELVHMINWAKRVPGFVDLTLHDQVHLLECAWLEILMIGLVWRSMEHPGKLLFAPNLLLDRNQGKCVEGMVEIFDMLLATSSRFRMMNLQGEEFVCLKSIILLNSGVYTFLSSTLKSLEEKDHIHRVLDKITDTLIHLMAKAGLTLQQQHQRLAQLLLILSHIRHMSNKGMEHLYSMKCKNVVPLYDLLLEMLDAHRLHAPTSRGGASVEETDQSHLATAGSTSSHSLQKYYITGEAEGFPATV
Androgen receptor (Homo sapiens), sequence (P10275 whole entry, looked up): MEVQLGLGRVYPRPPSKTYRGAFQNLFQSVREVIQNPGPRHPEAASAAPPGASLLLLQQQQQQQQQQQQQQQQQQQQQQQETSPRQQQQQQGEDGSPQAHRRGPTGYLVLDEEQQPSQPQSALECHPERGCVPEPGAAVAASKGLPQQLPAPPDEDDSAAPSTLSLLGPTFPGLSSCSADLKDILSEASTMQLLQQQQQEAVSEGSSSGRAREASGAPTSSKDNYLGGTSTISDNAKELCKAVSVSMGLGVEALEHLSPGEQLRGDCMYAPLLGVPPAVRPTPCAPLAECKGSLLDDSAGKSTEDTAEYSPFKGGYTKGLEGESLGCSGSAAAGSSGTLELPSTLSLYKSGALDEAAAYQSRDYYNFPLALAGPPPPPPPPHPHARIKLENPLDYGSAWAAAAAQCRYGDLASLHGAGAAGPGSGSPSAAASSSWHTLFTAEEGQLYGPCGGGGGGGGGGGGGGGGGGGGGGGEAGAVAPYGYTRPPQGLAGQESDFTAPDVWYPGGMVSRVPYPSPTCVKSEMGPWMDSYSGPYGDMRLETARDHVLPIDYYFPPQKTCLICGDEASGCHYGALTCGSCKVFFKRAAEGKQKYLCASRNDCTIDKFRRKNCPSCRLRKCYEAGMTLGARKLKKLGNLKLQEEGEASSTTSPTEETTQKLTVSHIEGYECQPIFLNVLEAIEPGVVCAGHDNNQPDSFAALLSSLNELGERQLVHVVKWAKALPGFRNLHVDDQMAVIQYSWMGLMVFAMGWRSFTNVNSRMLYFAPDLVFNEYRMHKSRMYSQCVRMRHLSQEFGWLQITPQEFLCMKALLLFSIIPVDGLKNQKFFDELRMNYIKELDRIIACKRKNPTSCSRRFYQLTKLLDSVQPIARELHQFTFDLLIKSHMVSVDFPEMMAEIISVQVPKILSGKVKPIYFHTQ
Progesterone receptor (Homo sapiens), sequence (P06401 whole entry, looked up): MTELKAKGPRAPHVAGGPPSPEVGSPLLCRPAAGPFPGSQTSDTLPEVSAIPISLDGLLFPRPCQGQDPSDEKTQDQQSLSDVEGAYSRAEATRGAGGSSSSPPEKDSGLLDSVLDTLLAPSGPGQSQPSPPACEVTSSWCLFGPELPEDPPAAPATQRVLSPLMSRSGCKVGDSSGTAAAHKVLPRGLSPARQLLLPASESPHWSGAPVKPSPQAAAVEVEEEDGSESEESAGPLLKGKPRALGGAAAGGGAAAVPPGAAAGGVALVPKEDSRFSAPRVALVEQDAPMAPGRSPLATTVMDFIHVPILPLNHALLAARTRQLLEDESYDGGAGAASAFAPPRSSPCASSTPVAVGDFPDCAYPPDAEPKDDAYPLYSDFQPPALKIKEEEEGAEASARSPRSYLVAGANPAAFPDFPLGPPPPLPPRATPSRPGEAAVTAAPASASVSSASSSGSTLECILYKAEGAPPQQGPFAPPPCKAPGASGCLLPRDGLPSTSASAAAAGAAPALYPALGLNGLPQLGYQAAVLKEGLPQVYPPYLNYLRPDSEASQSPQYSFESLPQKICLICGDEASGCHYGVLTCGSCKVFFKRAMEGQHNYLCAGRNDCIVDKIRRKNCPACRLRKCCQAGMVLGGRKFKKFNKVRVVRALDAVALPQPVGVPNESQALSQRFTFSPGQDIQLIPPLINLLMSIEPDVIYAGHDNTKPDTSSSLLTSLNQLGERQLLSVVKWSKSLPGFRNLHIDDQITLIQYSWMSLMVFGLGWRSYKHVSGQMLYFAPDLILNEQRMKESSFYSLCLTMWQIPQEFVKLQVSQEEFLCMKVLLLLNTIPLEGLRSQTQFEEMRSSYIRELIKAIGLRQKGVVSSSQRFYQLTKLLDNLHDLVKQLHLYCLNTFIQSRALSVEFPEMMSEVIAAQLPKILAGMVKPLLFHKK
Estrogen receptor beta (Homo sapiens), sequence (Q92731 whole entry, looked up): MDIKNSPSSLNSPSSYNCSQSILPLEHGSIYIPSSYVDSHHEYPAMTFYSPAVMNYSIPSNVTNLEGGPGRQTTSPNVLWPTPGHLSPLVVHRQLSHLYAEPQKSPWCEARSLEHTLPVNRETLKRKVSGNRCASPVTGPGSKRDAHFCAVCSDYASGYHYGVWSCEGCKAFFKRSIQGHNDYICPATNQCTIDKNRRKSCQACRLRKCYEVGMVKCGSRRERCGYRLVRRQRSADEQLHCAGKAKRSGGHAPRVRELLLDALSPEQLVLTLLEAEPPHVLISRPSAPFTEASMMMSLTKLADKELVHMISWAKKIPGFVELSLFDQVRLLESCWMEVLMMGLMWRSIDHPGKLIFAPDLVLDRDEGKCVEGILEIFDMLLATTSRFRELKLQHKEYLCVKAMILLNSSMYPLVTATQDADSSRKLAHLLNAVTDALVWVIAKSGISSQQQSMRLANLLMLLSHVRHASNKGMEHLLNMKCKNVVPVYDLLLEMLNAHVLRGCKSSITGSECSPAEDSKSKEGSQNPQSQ
Thyrotropin receptor (Homo sapiens), sequence (P16473 whole entry, looked up): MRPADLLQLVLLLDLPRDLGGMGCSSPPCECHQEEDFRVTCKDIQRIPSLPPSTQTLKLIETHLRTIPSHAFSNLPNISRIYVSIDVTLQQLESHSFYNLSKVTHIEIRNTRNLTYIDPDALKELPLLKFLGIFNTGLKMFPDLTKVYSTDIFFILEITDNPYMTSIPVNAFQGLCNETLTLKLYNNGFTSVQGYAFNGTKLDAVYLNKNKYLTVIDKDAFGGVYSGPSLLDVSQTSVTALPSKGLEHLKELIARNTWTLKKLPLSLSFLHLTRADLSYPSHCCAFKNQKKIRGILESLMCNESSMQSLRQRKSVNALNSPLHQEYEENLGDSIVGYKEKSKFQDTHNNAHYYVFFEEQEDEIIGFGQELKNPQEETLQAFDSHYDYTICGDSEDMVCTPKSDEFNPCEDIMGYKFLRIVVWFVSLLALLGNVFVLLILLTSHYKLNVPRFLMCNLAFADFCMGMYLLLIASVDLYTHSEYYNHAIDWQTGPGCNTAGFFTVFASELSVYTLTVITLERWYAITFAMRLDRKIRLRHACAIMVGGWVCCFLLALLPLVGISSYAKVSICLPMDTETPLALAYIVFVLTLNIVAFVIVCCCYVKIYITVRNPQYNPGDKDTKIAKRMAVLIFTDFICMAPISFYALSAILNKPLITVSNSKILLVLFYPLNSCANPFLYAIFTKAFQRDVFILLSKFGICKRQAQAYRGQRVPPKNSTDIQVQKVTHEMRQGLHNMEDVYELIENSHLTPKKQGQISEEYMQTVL

| Compound | Potency [1] | Potency [2] | Potency [3] | Potency [4] | Potency [5] | Potency [6] | Potency [7] | Potency [8] | Potency [9] | outcome [10] | Potency [11] | Potency [12] | outcome [13] | Potency [14] | Potency [15] | Potency [16] | Potency [17] | Potency [18] | Potency [19] |
| --- | --- | --- | --- | --- | --- | --- | --- | --- | --- | --- | --- | --- | --- | --- | --- | --- | --- | --- | --- |
| C=CC(=O)OCCC#N | inactive | inactive | inactive | inactive | inactive | inactive | inactive | inactive | inactive | inactive | inactive | inactive | inactive | inactive |  |  |  |  |  |
| C=CC/C=C/C/C=C/C/C=C/C | inactive | inactive | inactive | inactive | inactive | inactive | inactive | inactive | inactive | inactive | inactive | inactive | inactive | inactive | inactive | inactive | inactive | inactive |  |
| COc1cccc(OC)c1O | inactive | inactive | inactive | inactive | inactive | inactive | inactive | inactive | inactive | inactive |  | inactive | inactive | inactive |  | inactive | inactive |  |  |
| Cc1cccc(C)n1 | inactive | inactive | inactive | inactive | inactive | inactive | inactive | inactive | inactive | inactive | inactive | inactive | inactive | inactive | inactive | inactive | inactive | inactive |  |
| O=C(O)CCCCCCC(=O)O | inactive | inactive | inactive | inactive | inactive | inactive | inactive | inactive | inactive | inactive | inactive | inactive | inactive | inactive | inactive | inactive |  |  |  |
| CN(C)c1ccc(N=NS(=O)(=O)O)cc1 |  | inactive | inactive |  |  | 12.2 µM (active) |  | 16.2 µM (active) |  |  |  | 38.6 µM (active) | inactive |  |  |  | inactive |  | inactive |
| CC(C)(C)c1n[nH]c(=O)n(N)c1=O | inactive | inactive | inactive | inactive | inactive | inactive | inactive | inactive | inactive | inactive |  | inactive |  | inactive | inactive | inactive | inactive | inactive |  |
| CCCCC(CC)COC(=O)c1ccc(O)cc1 (stereo not given) | inactive | inactive | inactive | 54.3 µM (active) | inactive | 43.3 µM (active) | 21.6 µM (active) and 21.7 µM (active) | inactive | 68.6 µM (active) | inactive | inactive |  | inactive | 30.5 µM (active) and 27.3 µM (active) | inactive | 61.1 µM (active) |  |  |  |
| CCCCCCCC/C=C\CCCCCCCC(=O)OCCOC(=O)CCCCCCC/C=C\CCCCCCCC | inactive | inactive | inactive | inactive | inactive | inactive | inactive |  | inactive | inactive | inactive | inactive | inactive |  |  | inactive |  | inactive |  |
| Cc1c(-c2ccc(O)cc2)n(Cc2ccc(OCCN3CCCCCC3)cc2)c2ccc(O)cc12 | inactive | inactive | 13.3 µM (active) | 26.6 µM (active) | inactive | 11.9 µM (active) |  | 29.8 µM (active) | 26.6 µM (active) |  |  | inactive |  |  |  | 29.8 µM (active) |  |  |  |
| CCOC(=O)CC(C)O (stereo not given) | inactive | inactive | inactive | inactive | inactive | inactive |  |  | inactive | inactive |  | inactive | inactive | inactive | inactive | inactive | inactive |  |  |
| c1cc[nH]c1 | inactive | inactive | inactive | inactive | inactive | inactive |  | inactive |  | inactive | inactive | inactive | inactive | inactive |  | inactive | inactive | inactive |  |
| CCOC(=O)CN | inactive | inactive | inactive | inactive | inactive | inactive |  | inactive | inactive | inactive | inactive |  | inactive | inactive |  | inactive |  |  |  |
| C/C=C/c1ccc(OC)c(OC)c1 | inactive | inactive | inactive | inactive | inactive | inactive | inactive | inactive | inactive | inactive | inactive |  |  |  | inactive | inactive |  |  |  |
| CCCCOCC | inactive | inactive | inactive | inactive | inactive | inactive | inactive | inactive | inactive | inactive | inactive |  | inactive | inactive | inactive | inactive | inactive |  |  |
